In the library only some 3.5% were active in any assay of this set; here they are far more common.
GPR151 ag – activates the human receptor GPR151; actives 1% (n = 650,000); AID 1508602; activation, % at 11.2 µM; Q8TDV0; PathHunter beta-arrestin GPR151 cells, luminescence; in the data active = activation above about 4.9%;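 note: 0% = median of compound wells and 100% = cells with positive control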
Target sequence (Q8TDV0 whole entry, looked up): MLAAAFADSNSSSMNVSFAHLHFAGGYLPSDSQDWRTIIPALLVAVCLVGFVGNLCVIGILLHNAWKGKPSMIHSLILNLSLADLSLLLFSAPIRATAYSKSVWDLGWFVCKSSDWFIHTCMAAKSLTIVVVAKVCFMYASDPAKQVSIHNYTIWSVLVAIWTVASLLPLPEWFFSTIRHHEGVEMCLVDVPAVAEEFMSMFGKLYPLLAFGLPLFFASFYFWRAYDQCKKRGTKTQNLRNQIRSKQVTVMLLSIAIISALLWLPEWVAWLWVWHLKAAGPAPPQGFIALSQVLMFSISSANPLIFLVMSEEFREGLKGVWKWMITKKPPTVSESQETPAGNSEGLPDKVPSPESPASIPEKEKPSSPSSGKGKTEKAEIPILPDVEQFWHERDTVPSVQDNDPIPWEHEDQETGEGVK
TEAD-YAP block – TEAD-YAP interaction inhibition; HEK-TIYL cells, TEAD-Gal4/YAP UAS-luciferase luminescence; inhibition, % at 9.12 µM; actives 1.4% (n = 640,000); in the data active = inhibition above about 32%;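 note: 0% = median of test compound wells and 100% = reference inhibitor wells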
MITF primary – human MITF inhibition, primary screen; inhibition, % at 2.6 µM; actives 0.91% (n = 650,000); O75030; AlphaScreen MITF homodimerization, bead proximity signal; AID 1259374; in the data active = inhibition above about 50%;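 note: 0% = vehicle wells with protein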
FBW7 act – activators of human E3 ligase FBW7 | Q969H0 | AlphaScreen FBW7–phospho-cyclin E peptide binding, activator screen | normalized activity (activation), % at 26.1 µM | actives 0.13% (n = 650,000) | AID 1259310; in the data active = normalized activity above about 1.9%;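 note: purified mutant Fbw7 with reduced substrate affinity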
Active calls of the source: *; ! = not confirmed by another sample.

SMILES | GPR151 ag | TEAD-YAP block | MITF primary | FBW7 act
COc1ccc(NC(=O)c2cc3nc(C4CC4)cc(C(F)(F)F)n3n2)cc1-n1cnnn1 | 0 | -9 | -1 | 0
CCOC(=O)N1CCc2c(sc(NC(=O)c3ccccc3)c2C#N)C1 | 1 | 51* | 11 | 0
COc1ccc(C2/C(=C(\O)c3ccc(C)cc3)C(=O)C(=O)N2c2nc3ccccc3s2)c(OC)c1 (stereo unspecified) | -1 | 41* | -10 | 0
NNC(=O)/C(=C/c1cccs1)NC(=O)c1ccccc1 | -1 | 47* | 0 | 0
COc1ccc(C2NC(=S)NC(C)=C2C(=O)Nc2ccccc2C)c(OC)c1 (stereo unspecified) | 0 | -3 | -5 | 0
COc1ccc(-c2noc(-c3cccc(C)c3)n2)cc1 | 4 | -55 | -9 | 0
CC(=O)c1ccc(N2CCN(C(=O)c3oc(=O)c4ccccc4c3-c3ccccc3)CC2)cc1 | 0 | -5 | 6 | 0
Cc1nc2ccc(-c3cnn(-c4cccc(N5CCOCC5)c4)c3)cc2c(=O)n1C | 0 | 87* | 7 | 0
CC(C)c1ccc(OCc2nnc(N)s2)cc1 | 2 | -39 | 14 | 0
CC1=NN(c2nc(-c3ccccc3)cs2)C(=O)C1C(c1ccccc1)C(C#N)C(N)=O (stereo unspecified) | -1 | 76* | 24 | 1
O=c1c2cccc3c2c(nn1CCN1CCCCC1)-c1ccccc1-3 | 0 | 80* | 18 | 0
O=C(NCCN1CCOCC1)c1cccc(C(=O)NCCN2CCOCC2)c1 | 0 | 2 | -7 | 0
Cc1cncc2cccc(NC3CCN(C(=O)C(N)c4ccc(Cl)cc4)CC3)c12 (stereo unspecified) | 0 | -9 | 14 | 0
COc1ccccc1C(=O)N1CCN(Cc2ccc3ccccc3c2)CC1 | 0 | 22 | 45 | 0
N#CC1=C(N)OC2=C(CCC/C2=C/c2ccoc2)C1c1ccoc1 (stereo unspecified) | 2 | -12 | 58* | 0
c1cc2[nH]snc2c2nc(C3CC3)nc12 | -1 | 38* | 18 | 0
O=C(OCC(=O)c1ccc(Cl)s1)c1ccc(N2CCOCC2)c([N+](=O)[O-])c1 | 0 | 5 | 6 | 0
CCC1CCCCN1C(=O)c1cc(COc2ccc3ncccc3c2)on1 (stereo unspecified) | 0 | 49* | 6 | 1
COc1cccc(/C=C2\SC(=Nc3ccc(O)cc3)NC2=O)c1OC | 3 | 46* | 4 | 0
COc1ccc(CCNC(=O)c2ccc3nc(Nc4ccc(-n5ccnc5)cc4)sc3c2)cc1 | 2 | 62* | 11 | 0
CC(C)NC(=O)NC(c1ccccc1)c1ccccc1 | 0 | 3 | -15 | 0
COc1ccccc1CNc1ccccc1F | -1 | 9 | -8 | 2.2*
CCn1nc(-c2ccccn2)nc2c(=O)n(C)c(=O)nc1-2 | -2 | 97* | 21 | 0
Nc1nc(SCC(=O)c2ccc(Cl)cc2)nc2sc3c(c12)CCN(Cc1ccccc1)C3 | 1 | -6 | 4 | 0
C=CC(=O)Nc1ccc(Br)c(C)c1 | -1 | 62* | 4 | 0
SMILES | GPR151 ag | TEAD-YAP block | MITF primary | FBW7 act
CCN1/C(=C/c2ccc3cc(C)ccc3[n+]2CCO)Sc2ccccc21 | 0 | 58* | 26 | 0
CCOc1ccccc1N1CCN(Cc2cccc(OC)c2O)CC1 | 0 | 8 | 17 | 0
Cc1ccnc(SCc2cc(=O)c(OC(=O)c3cc(Cl)ccc3Cl)co2)n1 | -1 | 7 | 9 | 0
COc1cc(C2CC(=O)c3c([nH]c(C(=O)OCCOC(C)C)c3C)C2)cc(OC)c1OC (stereo unspecified) | 2 | 66* | 4 | 0
O=C(COCc1ccccc1)Nc1ccc(-c2cn[nH]c2)cc1OCCN1CCCC1 | 1 | -15 | 10 | 0
Cc1ccc2[nH]c3nc4ccccc4nc3c2c1 | -5 | -13 | -12 | 0
COc1cccc(C(NC(=O)c2ccccc2)c2ccc3cccnc3c2O)c1 (stereo unspecified) | -1 | 13 | 17 | -2
COc1ccc(C[C@@H]2NC(=O)[C@H]3CN(C(=O)c4ccc(-c5ccccc5)cc4)CCN3C2=O)cc1 | 2 | 10 | 21 | 1
CC1CN(S(=O)(=O)c2ccc(F)c(Cl)c2)CC(C)O1 (stereo unspecified) | 2 | 6 | 1 | 0
COc1cc(/C=N\NC(=O)COc2ccc(C)cc2C)cc(OC)c1O | 0 | -8 | 6 | 0
O=C(O)Cc1ccc(NC(=O)COc2ccccc2Cl)cc1 | -1 | -2 | 16 | 0
CCN(CC)c1ccc(/C=C2/C(=O)NC(=S)N(Cc3ccco3)C2=O)cc1 | 0 | 3 | 75* | 0
COc1ccc(CCNC(=O)c2ccc3nc(Nc4ccc5ncccc5c4)sc3c2)cc1 | 0 | 32* | 2 | 0
Cc1cccc(-n2c(C)cc(/C=C3/C(=N)N4C=CSC4=NC3=O)c2C)c1C | -1 | 46* | -1 | 0
c1ccc(CNc2ccnc3c(-c4ccc5c(c4)OCO5)cnn23)nc1 | -1 | 2 | 6 | 1.9*
C=CCn1c(Cl)c(C=O)s/c1=N\S(=O)(=O)c1cccs1 | -2 | 60* | 6 | 0
CCOCc1cc(CN2CCOCC2)c(O)c2ncccc12 | -1 | -3 | 86* | -1
O=C1CN(C(=O)COC(=O)c2ccc([N+](=O)[O-])o2)c2ccccc2N1 | -1 | 6 | -7 | 0
Cc1cc2[nH]c(=O)c(=O)[nH]c2cc1S(=O)(=O)N(C)Cc1ccccc1 | 0 | 1 | 5 | 0
O=C(O)/C=C/c1cccc(/C=C/C(=O)O)c1 | 0 | 3 | 4 | 0
COc1ccc(CN2CCN(Cc3ccccc3O)CC2CCO)c(C)c1C (stereo unspecified) | 1 | 0 | -4 | 0
C/C(N)=C(/C#N)C(=O)CSc1ncnc2c1cnn2-c1ccccc1 | 2 | -7 | -1 | 0
O=C(c1ncn[nH]1)N1CCN(c2ccc([N+](=O)[O-])c(NCc3ccc(Cl)cc3)c2)CC1 | -1 | 7 | -333 | 3.9*
COc1cc(Nc2nc(-c3ccc(N4CCOCC4)nc3)nc3nc[nH]c23)cc(OC)c1OC | -1 | 52* | 21 | 1
Cn1c(COc2ccccc2)c(C#N)c2ccccc21 | -1 | -41 | 0 | 0
SMILES | GPR151 ag | TEAD-YAP block | MITF primary | FBW7 act
COc1ccc(C2CC(c3ccccc3OC(F)F)Nc3ncnn32)cc1 (stereo unspecified) | 1 | 4 | -5 | 0
CNC(=O)c1ccccc1Nc1cc(Nc2ccc3c(c2)CC(=O)N3)ncc1C(F)(F)F | 0 | 51* | 16 | 0
COc1ccc(OC)c(CCNC(=O)c2cc3c(C)nc4ccccc4c3o2)c1 | 2 | 46* | -1 | 0
O=C(/C=C\Nc1ccc2c(c1)OCO2)c1ccc2ccccc2c1 | -1 | -7 | 8 | 1
O=C(CSc1ccccc1C(=O)O)Nc1ccnc2ccccc12 | 2 | -10 | 17 | 0
COCCCn1c(=O)[nH]c2ncc(-c3cnc(OC)nc3)nc21 | -1 | -3 | 15 | 2.2*
COc1cccc(Oc2nc(N)nc(N)n2)c1 | -1 | 6 | -5 | 0
CCN1CC2=C(OC(N)=C(C#N)C2c2ccc(OC)cc2)/C(=C\c2ccc(OC)cc2)C1 (stereo unspecified) | 0 | 0 | 4 | 0
N#CC1=C(N)C(C#N)(C#N)C(c2ccccc2)C2CCCC=C12 (stereo unspecified) | 2 | 7 | 10 | 1.9*
CCCCNC(=O)c1cc(COc2cccc3cnccc23)on1 | 2 | 14 | 1 | 0
Cc1ccc(CNC(=O)CNC(=S)N(Cc2ccccc2)Cc2cccs2)cc1 | 0 | 7 | 9 | 2.0*

Screening results (PubChem)
